# Test results reported in paper PMC7862700, “An all-to-all approach to the identification of sequence-specific readers for epigenetic DNA modifications on cytosine”.
# How the values were obtained:
# Experiment in all cases: DAPPL (digital affinity profiling via proximity ligation, sequencing); 10 mM Tris-HCl pH 7.5, 50 mM NaCl, 1 mM DTT, 4% glycerol, room temperature, 30 min; GST-TFs on glutathione beads, 16-mer random dsDNA library, 0.1% formaldehyde crosslink after washing; high values mean tight binding
# FLI1 = molecular target: T1, FLI1 (Homo sapiens, UniProt Q01543 1-452); details: protein: recombinant; tags: N-terminal GST; dsDNA, one strand shown
# T1 sequence: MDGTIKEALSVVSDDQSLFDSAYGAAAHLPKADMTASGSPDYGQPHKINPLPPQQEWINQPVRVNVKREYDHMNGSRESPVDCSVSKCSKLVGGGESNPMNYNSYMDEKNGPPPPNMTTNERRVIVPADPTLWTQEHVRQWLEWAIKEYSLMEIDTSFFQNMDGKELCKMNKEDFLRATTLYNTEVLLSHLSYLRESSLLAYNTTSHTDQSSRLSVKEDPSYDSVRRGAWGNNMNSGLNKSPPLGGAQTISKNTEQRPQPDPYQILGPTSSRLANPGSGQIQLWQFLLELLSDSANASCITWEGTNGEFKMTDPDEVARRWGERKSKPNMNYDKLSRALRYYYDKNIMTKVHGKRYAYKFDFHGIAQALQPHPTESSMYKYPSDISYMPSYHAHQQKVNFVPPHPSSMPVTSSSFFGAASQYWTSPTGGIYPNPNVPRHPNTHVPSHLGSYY
# How it was run: (§1)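 Pools of DNA-barcoded human transcription factors, expressed in yeast as GST fusions on glutathione beads and combined with a tag-only sample, were incubated with 200 nmole of a 16-mer random double-stranded DNA library. Incubation took 30 min at room temperature in Tris/NaCl/DTT/glycerol buffer and was followed by washing, 0.1% formaldehyde crosslinking, proximity ligation (BsaI/T4 ligase, 1 h, 37 °C), PCR amplification and sequencing on an Illumina NextSeq500. Binding signal is the ratio of a hexamer's read frequency for a factor to its frequency for the tag-only sample.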
# ELK1 = molecular target: T2, ELK1 (Homo sapiens, UniProt P19419 1-428); details: protein: recombinant; tags: N-terminal GST; dsDNA, one strand shown
# T2 sequence: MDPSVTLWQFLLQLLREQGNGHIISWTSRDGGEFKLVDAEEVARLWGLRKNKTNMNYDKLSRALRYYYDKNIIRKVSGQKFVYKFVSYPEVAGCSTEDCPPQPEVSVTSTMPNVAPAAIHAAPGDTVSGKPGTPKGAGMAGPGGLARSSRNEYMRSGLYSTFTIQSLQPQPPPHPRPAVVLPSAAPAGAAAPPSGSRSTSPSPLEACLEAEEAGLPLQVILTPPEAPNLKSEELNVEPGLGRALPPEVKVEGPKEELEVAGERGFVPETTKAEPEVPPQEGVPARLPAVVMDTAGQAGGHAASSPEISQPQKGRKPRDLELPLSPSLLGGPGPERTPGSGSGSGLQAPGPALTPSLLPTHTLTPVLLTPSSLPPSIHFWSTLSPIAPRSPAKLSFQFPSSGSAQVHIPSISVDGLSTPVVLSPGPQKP
# How it was run: as §1
# GABPA = molecular target: T3, GABPA (Homo sapiens, UniProt Q06546 1-454); details: protein: recombinant; tags: N-terminal GST; dsDNA, one strand shown
# T3 sequence: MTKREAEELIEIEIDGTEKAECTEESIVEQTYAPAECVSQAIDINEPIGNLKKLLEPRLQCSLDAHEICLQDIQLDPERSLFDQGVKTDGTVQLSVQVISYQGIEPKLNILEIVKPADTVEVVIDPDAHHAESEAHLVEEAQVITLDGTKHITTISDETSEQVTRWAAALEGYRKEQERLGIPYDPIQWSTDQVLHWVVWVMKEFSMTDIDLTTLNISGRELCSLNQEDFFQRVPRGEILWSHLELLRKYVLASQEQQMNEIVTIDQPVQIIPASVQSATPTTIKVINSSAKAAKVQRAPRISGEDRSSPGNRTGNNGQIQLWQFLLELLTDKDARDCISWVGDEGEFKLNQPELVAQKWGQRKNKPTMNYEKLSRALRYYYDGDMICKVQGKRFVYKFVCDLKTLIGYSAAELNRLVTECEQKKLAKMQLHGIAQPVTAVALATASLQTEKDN
# How it was run: as §1
# ERG = molecular target: T4, ERG (Homo sapiens, UniProt P11308 1-479); details: protein: recombinant; tags: N-terminal GST; dsDNA, one strand shown
# T4 sequence: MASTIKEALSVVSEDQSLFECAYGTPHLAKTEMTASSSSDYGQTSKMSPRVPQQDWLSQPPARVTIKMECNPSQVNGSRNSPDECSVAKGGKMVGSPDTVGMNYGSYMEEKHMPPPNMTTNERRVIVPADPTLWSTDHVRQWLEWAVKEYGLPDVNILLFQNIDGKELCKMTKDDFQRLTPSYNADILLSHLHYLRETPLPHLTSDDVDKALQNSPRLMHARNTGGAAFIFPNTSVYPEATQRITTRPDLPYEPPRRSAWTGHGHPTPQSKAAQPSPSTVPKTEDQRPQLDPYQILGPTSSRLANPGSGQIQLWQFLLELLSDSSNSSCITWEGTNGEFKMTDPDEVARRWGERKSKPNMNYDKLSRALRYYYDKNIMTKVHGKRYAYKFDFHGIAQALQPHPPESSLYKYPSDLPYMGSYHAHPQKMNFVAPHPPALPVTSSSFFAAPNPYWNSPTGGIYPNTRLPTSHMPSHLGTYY
# How it was run: as §1
# ELF1 = ELF1 (Homo sapiens, UniProt P32519 1-619); details: protein: recombinant; tags: N-terminal GST; dsDNA, one strand shown
# How it was run: as §1
# EHF = molecular target: T5, EHF (Homo sapiens, UniProt Q9NZC4 1-300); details: protein: recombinant; tags: N-terminal GST; dsDNA, one strand shown
# T5 sequence: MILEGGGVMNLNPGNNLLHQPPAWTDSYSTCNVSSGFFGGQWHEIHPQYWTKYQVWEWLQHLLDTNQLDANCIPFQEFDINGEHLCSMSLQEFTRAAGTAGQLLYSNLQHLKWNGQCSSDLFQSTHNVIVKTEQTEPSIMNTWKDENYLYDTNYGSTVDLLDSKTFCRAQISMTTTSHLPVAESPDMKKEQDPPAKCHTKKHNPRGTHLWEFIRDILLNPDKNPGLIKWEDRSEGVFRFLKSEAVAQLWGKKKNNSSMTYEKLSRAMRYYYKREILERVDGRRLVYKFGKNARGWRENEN
# How it was run: as §1
# SPI1 = SPI1 (Homo sapiens, UniProt P17947 1-270); details: protein: recombinant; tags: N-terminal GST; dsDNA, one strand shown
# How it was run: as §1
# SPIB = SPIB (Homo sapiens, UniProt Q01892 1-262); details: protein: recombinant; tags: N-terminal GST; dsDNA, one strand shown
# How it was run: as §1
# ELK3 = molecular target: T6, ELK3 (Homo sapiens, UniProt P41970 1-407); details: protein: recombinant; tags: N-terminal GST; dsDNA, one strand shown
# T6 sequence: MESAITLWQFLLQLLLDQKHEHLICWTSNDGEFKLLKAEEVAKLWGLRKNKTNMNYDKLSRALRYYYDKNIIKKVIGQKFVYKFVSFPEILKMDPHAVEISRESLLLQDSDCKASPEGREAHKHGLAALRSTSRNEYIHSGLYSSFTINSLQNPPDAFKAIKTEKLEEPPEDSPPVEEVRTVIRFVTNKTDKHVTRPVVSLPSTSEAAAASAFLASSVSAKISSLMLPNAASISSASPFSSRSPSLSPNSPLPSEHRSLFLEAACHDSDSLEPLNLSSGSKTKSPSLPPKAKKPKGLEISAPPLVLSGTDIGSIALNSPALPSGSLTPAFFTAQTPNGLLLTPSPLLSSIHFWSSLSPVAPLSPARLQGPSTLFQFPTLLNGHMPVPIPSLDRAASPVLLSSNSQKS
# How it was run: as §1
# FEV = molecular target: T7, FEV (Homo sapiens, UniProt Q99581 1-238); details: protein: recombinant; tags: N-terminal GST; dsDNA, one strand shown
# T7 sequence: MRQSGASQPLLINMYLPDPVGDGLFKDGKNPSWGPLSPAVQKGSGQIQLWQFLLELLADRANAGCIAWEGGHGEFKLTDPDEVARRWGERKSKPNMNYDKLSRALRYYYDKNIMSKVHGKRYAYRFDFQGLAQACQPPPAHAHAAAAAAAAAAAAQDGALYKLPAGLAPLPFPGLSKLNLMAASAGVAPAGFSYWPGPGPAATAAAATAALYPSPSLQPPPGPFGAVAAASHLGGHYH
# How it was run: as §1
# ETV5 = ETV5 (Homo sapiens, UniProt P41161 1-510); details: protein: recombinant; tags: N-terminal GST; dsDNA, one strand shown
# How it was run: as §1
# HSF1 = HSF1 (Homo sapiens, UniProt Q00613 1-529); details: protein: recombinant; tags: N-terminal GST; chain copies: 3; dsDNA, one strand shown
# How it was run: as §1
# SPIC = molecular target: T8, SPIC (Homo sapiens, UniProt Q8N5J4 1-248); details: protein: recombinant; tags: N-terminal GST; dsDNA, one strand shown
# T8 sequence: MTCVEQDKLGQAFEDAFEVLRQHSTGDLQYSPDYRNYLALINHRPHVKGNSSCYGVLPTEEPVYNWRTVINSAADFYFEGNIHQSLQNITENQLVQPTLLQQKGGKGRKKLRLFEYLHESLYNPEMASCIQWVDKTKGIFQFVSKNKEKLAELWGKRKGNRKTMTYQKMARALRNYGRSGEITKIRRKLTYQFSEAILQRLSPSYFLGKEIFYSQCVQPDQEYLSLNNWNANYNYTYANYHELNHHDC
# How it was run: as §1
# ELF4 = ELF4 (Homo sapiens, UniProt Q99607 1-663); details: protein: recombinant; tags: N-terminal GST; dsDNA, one strand shown
# How it was run: as §1
# ELK4 = molecular target: T9, ELK4 (Homo sapiens, UniProt P28324-2 1-405); details: protein: recombinant; tags: N-terminal GST; dsDNA, one strand shown
# T9 sequence: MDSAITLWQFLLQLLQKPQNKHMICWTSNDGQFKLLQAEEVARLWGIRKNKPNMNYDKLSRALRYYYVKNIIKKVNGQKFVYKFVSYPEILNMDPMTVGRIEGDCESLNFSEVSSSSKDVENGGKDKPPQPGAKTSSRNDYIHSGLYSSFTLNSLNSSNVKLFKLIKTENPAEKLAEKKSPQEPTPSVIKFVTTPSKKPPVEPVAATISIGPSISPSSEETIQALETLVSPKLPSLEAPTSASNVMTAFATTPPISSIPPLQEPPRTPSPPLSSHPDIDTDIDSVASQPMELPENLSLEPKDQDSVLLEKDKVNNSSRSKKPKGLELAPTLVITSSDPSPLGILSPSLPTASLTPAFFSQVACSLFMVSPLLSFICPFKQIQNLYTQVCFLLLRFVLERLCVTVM
# How it was run: as §1
# ETV2 = molecular target: T10, ETV2 (Homo sapiens, UniProt O00321 1-342); details: protein: recombinant; tags: N-terminal GST; dsDNA, one strand shown
# T10 sequence: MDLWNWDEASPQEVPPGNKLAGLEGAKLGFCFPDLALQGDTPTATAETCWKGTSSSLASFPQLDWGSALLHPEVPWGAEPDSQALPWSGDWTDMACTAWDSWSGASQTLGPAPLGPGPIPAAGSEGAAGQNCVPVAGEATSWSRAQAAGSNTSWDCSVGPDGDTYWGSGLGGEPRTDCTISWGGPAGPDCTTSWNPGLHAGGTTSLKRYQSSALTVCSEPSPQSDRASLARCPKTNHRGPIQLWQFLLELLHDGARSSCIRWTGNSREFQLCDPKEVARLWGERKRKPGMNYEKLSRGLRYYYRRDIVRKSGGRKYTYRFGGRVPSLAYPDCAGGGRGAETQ
# How it was run: as §1
# ELF3 = molecular target: T11, ELF3 (Homo sapiens, UniProt P78545 1-371); details: protein: recombinant; tags: N-terminal GST; dsDNA, one strand shown
# T11 sequence: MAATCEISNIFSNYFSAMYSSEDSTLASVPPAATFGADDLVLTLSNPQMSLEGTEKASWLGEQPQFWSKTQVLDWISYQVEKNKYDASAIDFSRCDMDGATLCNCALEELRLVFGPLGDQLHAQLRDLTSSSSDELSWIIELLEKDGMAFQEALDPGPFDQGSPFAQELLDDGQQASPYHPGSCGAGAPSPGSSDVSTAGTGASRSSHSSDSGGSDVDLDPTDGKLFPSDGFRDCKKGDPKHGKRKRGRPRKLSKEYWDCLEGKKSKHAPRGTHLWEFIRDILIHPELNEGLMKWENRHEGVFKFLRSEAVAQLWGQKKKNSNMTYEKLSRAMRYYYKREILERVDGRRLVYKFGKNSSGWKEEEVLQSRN
# How it was run: as §1
# CRX = CRX (Homo sapiens, UniProt O43186 1-299); details: protein: recombinant; tags: N-terminal GST; dsDNA, one strand shown
# How it was run: as §1
# ETV1 = ETV1 (Homo sapiens, UniProt P50549 1-477); details: protein: recombinant; tags: N-terminal GST; dsDNA, one strand shown
# How it was run: as §1
# ELF1, sequence (P32519 whole entry): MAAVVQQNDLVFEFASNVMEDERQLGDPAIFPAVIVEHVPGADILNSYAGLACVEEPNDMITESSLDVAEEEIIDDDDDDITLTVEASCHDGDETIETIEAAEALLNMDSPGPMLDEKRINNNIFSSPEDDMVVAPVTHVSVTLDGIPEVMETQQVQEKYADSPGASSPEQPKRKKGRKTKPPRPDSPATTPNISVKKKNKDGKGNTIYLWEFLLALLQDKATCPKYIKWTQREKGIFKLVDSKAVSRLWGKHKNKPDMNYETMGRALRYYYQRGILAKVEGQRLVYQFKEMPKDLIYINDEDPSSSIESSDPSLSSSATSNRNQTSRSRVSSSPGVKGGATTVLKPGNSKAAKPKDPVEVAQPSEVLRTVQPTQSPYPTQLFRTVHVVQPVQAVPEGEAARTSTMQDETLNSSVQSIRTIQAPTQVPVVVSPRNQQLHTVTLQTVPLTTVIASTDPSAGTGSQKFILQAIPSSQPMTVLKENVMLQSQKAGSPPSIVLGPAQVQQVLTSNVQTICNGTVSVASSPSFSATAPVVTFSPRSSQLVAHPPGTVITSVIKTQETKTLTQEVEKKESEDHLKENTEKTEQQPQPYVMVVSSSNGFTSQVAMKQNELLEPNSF
# ELF4, sequence (Q99607 whole entry): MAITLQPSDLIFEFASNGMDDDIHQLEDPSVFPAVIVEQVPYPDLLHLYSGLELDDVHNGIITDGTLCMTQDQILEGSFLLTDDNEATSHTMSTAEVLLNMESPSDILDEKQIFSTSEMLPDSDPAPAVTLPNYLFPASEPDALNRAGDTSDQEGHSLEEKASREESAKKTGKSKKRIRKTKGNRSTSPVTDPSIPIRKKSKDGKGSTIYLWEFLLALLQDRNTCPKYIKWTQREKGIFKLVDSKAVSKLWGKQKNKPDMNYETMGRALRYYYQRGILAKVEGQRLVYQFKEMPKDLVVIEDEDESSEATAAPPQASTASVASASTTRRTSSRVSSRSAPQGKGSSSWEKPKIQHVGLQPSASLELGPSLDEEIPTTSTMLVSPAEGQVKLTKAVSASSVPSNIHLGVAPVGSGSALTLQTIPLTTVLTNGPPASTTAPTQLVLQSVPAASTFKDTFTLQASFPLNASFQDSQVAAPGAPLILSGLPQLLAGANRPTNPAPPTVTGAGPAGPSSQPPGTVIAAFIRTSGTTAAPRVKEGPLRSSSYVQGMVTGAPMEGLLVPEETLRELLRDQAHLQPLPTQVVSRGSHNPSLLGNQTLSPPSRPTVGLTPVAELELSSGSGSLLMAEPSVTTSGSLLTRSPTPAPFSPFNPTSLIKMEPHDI
# ETV5, sequence (P41161 whole entry): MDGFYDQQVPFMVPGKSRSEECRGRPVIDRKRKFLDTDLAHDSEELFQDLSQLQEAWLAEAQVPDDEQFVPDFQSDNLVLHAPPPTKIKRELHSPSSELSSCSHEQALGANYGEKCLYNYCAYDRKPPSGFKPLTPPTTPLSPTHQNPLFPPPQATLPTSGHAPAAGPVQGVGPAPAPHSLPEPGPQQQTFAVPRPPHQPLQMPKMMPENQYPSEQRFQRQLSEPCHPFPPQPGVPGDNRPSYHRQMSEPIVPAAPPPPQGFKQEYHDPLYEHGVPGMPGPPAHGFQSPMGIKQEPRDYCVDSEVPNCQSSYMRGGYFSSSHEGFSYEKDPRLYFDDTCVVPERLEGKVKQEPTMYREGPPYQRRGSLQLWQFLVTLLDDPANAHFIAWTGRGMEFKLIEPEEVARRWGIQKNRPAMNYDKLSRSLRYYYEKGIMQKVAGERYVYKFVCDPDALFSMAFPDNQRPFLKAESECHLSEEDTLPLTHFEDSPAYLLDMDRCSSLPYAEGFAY
# CRX, sequence (O43186 whole entry): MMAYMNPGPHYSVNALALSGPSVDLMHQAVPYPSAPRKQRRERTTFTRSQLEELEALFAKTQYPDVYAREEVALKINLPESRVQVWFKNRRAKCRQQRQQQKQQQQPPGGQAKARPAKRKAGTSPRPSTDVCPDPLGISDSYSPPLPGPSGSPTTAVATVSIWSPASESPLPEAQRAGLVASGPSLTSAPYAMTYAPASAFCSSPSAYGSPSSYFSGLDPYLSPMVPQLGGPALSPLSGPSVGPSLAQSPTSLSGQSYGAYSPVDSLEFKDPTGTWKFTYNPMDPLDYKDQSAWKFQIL
# HSF1, sequence (Q00613 whole entry): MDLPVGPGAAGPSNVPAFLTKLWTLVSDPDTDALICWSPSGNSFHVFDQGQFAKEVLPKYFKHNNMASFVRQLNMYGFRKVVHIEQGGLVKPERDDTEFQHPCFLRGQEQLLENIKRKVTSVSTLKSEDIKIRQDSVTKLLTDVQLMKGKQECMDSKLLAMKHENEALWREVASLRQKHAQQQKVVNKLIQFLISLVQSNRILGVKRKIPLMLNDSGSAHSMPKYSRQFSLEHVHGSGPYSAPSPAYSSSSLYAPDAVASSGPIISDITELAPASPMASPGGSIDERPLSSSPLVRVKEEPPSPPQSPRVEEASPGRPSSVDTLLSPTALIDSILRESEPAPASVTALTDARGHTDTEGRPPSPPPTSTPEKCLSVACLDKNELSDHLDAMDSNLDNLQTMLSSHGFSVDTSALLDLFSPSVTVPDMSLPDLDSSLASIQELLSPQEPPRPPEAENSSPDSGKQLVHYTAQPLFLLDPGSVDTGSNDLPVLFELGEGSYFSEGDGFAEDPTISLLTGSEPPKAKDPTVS
# ETV1, sequence (P50549 whole entry): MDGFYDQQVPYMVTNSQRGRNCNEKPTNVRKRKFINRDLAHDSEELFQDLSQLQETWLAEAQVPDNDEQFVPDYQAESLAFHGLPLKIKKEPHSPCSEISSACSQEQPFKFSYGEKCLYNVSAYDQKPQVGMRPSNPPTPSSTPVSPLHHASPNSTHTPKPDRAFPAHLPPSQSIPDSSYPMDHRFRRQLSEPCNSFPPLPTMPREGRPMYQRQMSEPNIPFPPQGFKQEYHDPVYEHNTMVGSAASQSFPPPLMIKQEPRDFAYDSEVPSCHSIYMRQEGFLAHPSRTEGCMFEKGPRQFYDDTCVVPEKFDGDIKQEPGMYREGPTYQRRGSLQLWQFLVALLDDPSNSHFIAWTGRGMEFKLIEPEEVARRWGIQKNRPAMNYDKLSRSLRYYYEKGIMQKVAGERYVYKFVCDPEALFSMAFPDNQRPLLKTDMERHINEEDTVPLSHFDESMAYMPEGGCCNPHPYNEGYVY
# SPIB, sequence (Q01892 whole entry): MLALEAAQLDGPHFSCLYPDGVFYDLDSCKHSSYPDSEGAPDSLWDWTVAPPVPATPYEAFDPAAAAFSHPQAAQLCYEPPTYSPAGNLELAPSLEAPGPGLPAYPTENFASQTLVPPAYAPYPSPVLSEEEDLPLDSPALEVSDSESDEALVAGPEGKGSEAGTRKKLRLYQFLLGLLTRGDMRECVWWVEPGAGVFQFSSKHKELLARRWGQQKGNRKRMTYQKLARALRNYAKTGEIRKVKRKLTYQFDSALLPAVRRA
sequence,measurement,setting,value
TTGCGA,binding signal,FLI1,"1.19 fold enrichment (6-mer frequency, TF over GST control)"
same,binding signal,ELK1,"1.08 fold enrichment (6-mer frequency, TF over GST control)"
same,binding signal,GABPA,"1.1 fold enrichment (6-mer frequency, TF over GST control)"
same,binding signal,ERG,"1.17 fold enrichment (6-mer frequency, TF over GST control)"
same,binding signal,ELF1,"1.16 fold enrichment (6-mer frequency, TF over GST control)"
same,binding signal,EHF,"1.13 fold enrichment (6-mer frequency, TF over GST control)"
same,binding signal,SPI1,"1.17 fold enrichment (6-mer frequency, TF over GST control)"
same,binding signal,SPIB,"1.23 fold enrichment (6-mer frequency, TF over GST control)"
same,binding signal,ELK3,"1.21 fold enrichment (6-mer frequency, TF over GST control)"
same,binding signal,FEV,"1.08 fold enrichment (6-mer frequency, TF over GST control)"
same,binding signal,ETV5,"1.15 fold enrichment (6-mer frequency, TF over GST control)"
same,binding signal,HSF1,"1.24 fold enrichment (6-mer frequency, TF over GST control)"
same,binding signal,SPIC,"1.35 fold enrichment (6-mer frequency, TF over GST control)"
same,binding signal,ELF4,"1.14 fold enrichment (6-mer frequency, TF over GST control)"
same,binding signal,ELK4,"1.11 fold enrichment (6-mer frequency, TF over GST control)"
same,binding signal,ETV2,"1.1 fold enrichment (6-mer frequency, TF over GST control)"
same,binding signal,ELF3,"1.16 fold enrichment (6-mer frequency, TF over GST control)"
same,binding signal,CRX,"1.15 fold enrichment (6-mer frequency, TF over GST control)"
same,binding signal,ETV1,"1.15 fold enrichment (6-mer frequency, TF over GST control)"
